High-throughput results from PubChem BioAssay.
NS1 inh: influenza NS1 inhibition | hit rate 0.4% among 270,000 | Potency, µM (titrated, usually from 46.1 µM), for inactives: at the highest dose activity, positive = more growth; also: actives are rising curves; nearly all actives have a fitted effect of over 50% in size
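Recovery from NS1-induced slow growth read by OD600 in budding yeast switched to galactose assay medium (pH 6.0, -URA) at 1:100 dilution. Compound 23 nl per well; the matching strain lacking NS1 serves as control.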
Pf growth 96h: inhibits malaria parasite growth, 96 h. AID 504834. P. falciparum luciferase reporter growth, 96 h. Potency, µM (titrated, usually from 28.7 µM), for the others: at the highest dose activity change, negative = inhibition, most hits filed as inhibitors. hit rate 6.9% among 320,000; active = well fitted inhibition curve with a large enough effect; inconclusive = small, poorly fitted or top-dose-only effect, or another doubt; inactive = no such curve, though single readings can be large or run the other way; also: % is scaled to controls: 0 for no effect and ±100 for the full control effect
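96 h incubation, 37 C, 5% CO2, of luciferase-reporter P. falciparum-infected RBCs (2% hematocrit, 0.05% parasitemia final) with test compounds; endpoint luminescence.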
SARS PLpro yeast: SARS-CoV PLP inhibition in yeast. S. cerevisiae expressing SARS-CoV PLpro, growth rescue. hit rate 0.19% among 330,000. Potency, µM (series often up to 32.9 µM), inactives show at the highest dose activity, positive = growth rescue, usual class: activators. AID 485353; also: 0% is about no effect; nearly all actives have a fitted effect of over 55% in size
Pf growth 48h: P. falciparum growth inhibition at 48 hours (one generation) | P. falciparum luciferase growth in erythrocytes, 48 h | Potency, µM (top dose mostly 28.7 µM), for the others: at the top dose activity change, negative = inhibition, usual class: inhibitors | hit rate 5.9% among 310,000 | AID 504832; active = well fitted inhibition curve with a large enough effect; inconclusive = small, poorly fitted or top-dose-only effect, or another doubt; inactive = no such curve, though single readings can be large or run the other way; also: % is scaled to controls: 0 for no effect and ±100 for the full control effect
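Firefly luciferase activity from engineered P. falciparum reports growth; inhibitors lower the luminescent signal. Cultures contained 2% hematocrit erythrocytes at 0.1% final parasitemia.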
The depositor's hits bear a star; ? = inconclusive; · = no result given; [ ] = dose if it differs, or a comment. An excerpt weighted towards active compounds, which were near 10% of everything screened. Unless noted, calls follow the shape of the full dose curve. Potency is read from the fitted curve at half-maximal effect.

SMILES	NS1 inh	Pf growth 96h	SARS PLpro yeast	Pf growth 48h
COc1ccc(S(=O)(=O)N2CCOCC2)cc1NC(=O)c1cccs1	·	-2%	-6%	8%
CCOc1ccccc1OCCCC(=O)N1CCN(S(=O)(=O)c2ccc(C)cc2C)CC1	·	10µM*	-5%	?
CCn1nc(C(=O)Nc2ccc(S(=O)(=O)Nc3ncccn3)cc2)c2ccccc2c1=O	·	3%	-3%	-3%
CCCN(CCC)CC(O)COc1ccc2c(c1)OCO2 (stereo unspecified)	·	?	1%	-25%
CC(=O)c1[nH]c(C)c(C(=O)N2CCCC(Nc3cccc(F)c3)C2)c1C (stereo unspecified)	9%	8%	0%	-14%
CC(C)(O)C#Cc1ccc(C(=O)N2CCC(C(N)=O)(N3CCCCC3)CC2)o1	0%	?	-7%	1%
Cc1nn(Cc2cccc(F)c2)c(C)c1NC(=O)c1ccc(COc2ccccc2Cl)cc1	-2%	·	1%	13µM*
O=C(NCC(=O)c1ccccc1)OCc1ccc([N+](=O)[O-])cc1	10%	13µM*	2%	-2%
COCCn1nnnc1C(C(C)C)N1CCCC(C)C1 (stereo unspecified)	2%	0%	-2%	-7%
CC(C)NCC(O)COC1C2CC3CC(C2)CC1C3 (stereo unspecified)	3%	4%	0%	8.3µM*
COc1ccc(C(=O)n2c(-c3ccco3)nc3ccccc32)cc1	-163%	2.1µM*	-16%	82%
C=CCc1c(OC)ccc2c1c(S(=O)(=O)c1ccc(C)cc1)cn2COC	1%	?	-3%	?
CCOC(=O)c1cccc(NC(=O)CCc2nc(-c3ccc(C)cc3)no2)c1	-10%	1µM*	-6%	12µM*
Clc1ccc(CN(Cc2ccccc2)C(c2cccs2)c2nnnn2C2CCCC2)cc1 (stereo unspecified)	-17%	?	·	12µM*
Cc1cc(NC(=O)C2CCCCC2)n(-c2nc3ccccc3[nH]2)n1	-6%	·	-5%	9.3µM*
O=C(COc1ccc(S(=O)(=O)NC2CCCCC2)cc1)NC1CCCCC1	-2%[9.22 µM]	?	17%	15µM*
CCOC(=O)c1c(CSc2ccccc2)n(C)c2ccc(O)c(CN3CCOCC3)c12	9%	?	-3%	?
COc1cccc(C(C(=O)NC2CCCC2)N(C(=O)c2ccco2)c2ccc(NC(C)=O)cc2)c1OC (stereo unspecified)	-2%	49%	0%	1µM*
COc1cccc(NC(=O)CN(C)C(=O)c2ccc(-c3ccc(Cl)cc3)o2)c1	·	5.9µM*	-20%	1.7µM*
Cc1ccc(N2C(=O)N(CC(=O)NCc3ccccc3Cl)C(=O)C2C)cc1 (stereo unspecified)	·	-9%	0%	10µM*
O=C(N/N=C/C=C\c1ccccc1[N+](=O)[O-])c1ccccn1	-21%	91%	-20%	110%
COCCN(C(=O)c1ccccc1OC1CCN(S(C)(=O)=O)CC1)C(C)C	-3%	?	0%	-12%
Cc1ccc(CCNS(=O)(=O)c2cc3c(cc2C)NC(=O)CO3)cc1	-7%	53%	1%	-7%
CCN(CC)c1ccc(/C=C/c2ccc3ccc(OC)cc3[n+]2CC)cc1	-68%	-4%	-12%	1.9µM*
COc1ccc(CN2CCN(CCC(C)C)C(CCO)C2)cc1Cn1cncn1 (stereo unspecified)	-1%	?	-1%	9%
SMILES	NS1 inh	Pf growth 96h	SARS PLpro yeast	Pf growth 48h
Cc1ccc(S(=O)(=O)Nc2cc(C)cn(Cc3ccc(F)cc3)c2=O)cc1	-2%	?	1%	0.21µM*
Cc1ccc(C2CN(CCC(N)=O)C(=O)CO2)cc1 (stereo unspecified)	·	79%	0%	17%
CC1(C)C=Cc2cc3ccc(=O)oc3cc2O1	-4%	?	-1%	84%
O=C(COC(=O)C1CCC(N2C(=O)C3C4CCC(C4)C3C2=O)CC1)c1ccc(F)cc1 (stereo unspecified)	7%	?	3%	9%
CC(C)(C)C(=O)NNC(=O)COc1ccc2ccccc2c1Br	-4%	2.3µM*	1%	6%
COc1ccc(C2=NS(=O)(=O)N(C)C(C(=O)N3CCc4ccccc4C3)=C2)cc1OC	14%	52%	6%	?
O=C(NC(=S)NC(CO)Cc1ccccc1)c1ccc(F)cc1 (stereo unspecified)	2%	154%	-1%	98%
CN(C)S(=O)(=O)c1cccc(-c2nn(-c3ccccc3)cc2/C=C2\SC(=S)NC2=O)c1	·	2.6µM*	19%	4.7µM*
COc1ccc(/C=C(\NC(=O)c2ccc(C)cc2)C(=O)N2CCCCC2)cc1	1%	?	1%	?
CN1C[C@@H]2C[C@@H](C3=Cc4cc(Cl)ccc4OC3)N3CCC[C@@]23C1=O	0%	5%	0%	-25%
Nn1c(=O)[nH]c2ccccc2c1=O	4%	44%	5%	39%
N#C/C(=C\c1ccc(Sc2ccccc2)o1)c1nc2ccccc2[nH]1	-5%	1µM*	1%	?
CC1=C(/C=C\C(=O)O)C(C)(C)CCC1	-10%	·	·	·
Cc1ccc(OCC(=O)Nc2ccc3c(c2)C(=O)NC3=O)cc1	6%	?	2%	5%
COc1ccc(N(C(=O)CSCC(=O)Nc2cc(C)on2)C(C(=O)NC2CCCCC2)c2ccc(O)c(O)c2)cc1 (stereo unspecified)	2%	2.6µM*	-9%	-4%
O=C(Nc1ccc(S(=O)(=O)NC2=NCCCCC2)cc1)c1ccc2ccccc2n1	·	?	-1%	?
C=C1CC[C@H](O)C/C1=C/C=C1\CCC[C@]2(C)[C@@H]([C@H](C)CCCC(C)C)CC[C@@H]12	·	3%	·	30%
S=C(NCCC(c1ccccc1)c1ccccc1)Nc1ccc(Cl)cc1	-59%	42%	-24%	0%
Cc1ccccc1CC(=O)NCC1CCCCC1	13%	12µM*	-2%	-2%
COc1cc2ccccc2cc1C(=O)NC1CCC(C)CC1 (stereo unspecified)	·	·	-7%	·
COC1C(OC(=O)c2ccc(C)[nH]2)C(O)C(Oc2ccc3c(O)c(NC(=O)c4ccc(O)c(CC=C(C)C)c4)c(=O)oc3c2Cl)OC1(C)C (stereo unspecified)	?	?	1%	5.9µM*
COc1ccc(-c2nonc2NC(=O)c2oc3ccccc3c2C)cc1OC	-14%	10µM*	-1%	?
C[C@@]1(CCOCc2ccccc2)NC(=O)NC1=O	-3%	·	·	·
CCCCn1c(N)c(N(CC(C)C)C(=O)C2CCN(c3ncnc4sc(C)c(C)c34)CC2)c(=O)[nH]c1=O	·	2.9µM*	5%	5.2µM*
CCc1cccc(C)c1NC(=S)N(Cc1cccnc1)Cc1ccco1	-8%	12µM*	-21%	?
SMILES	NS1 inh	Pf growth 96h	SARS PLpro yeast	Pf growth 48h
Cn1c(O)c(/C=N/NC(=O)c2cc3ccccc3cc2O)c2ccccc21	-6%	?	13%	?
O=C(Nc1ccc2oc(-c3ccccc3)nc2c1)c1cc(-n2cnnc2)ccc1Cl	·	-26%	0%	-24%
COCCn1c(-c2ccccc2)nc2oc3cc(OC)ccc3c(=O)c2c1=O	-41%	?	4%	?
CC1=CC(C)(C)[N+](C)(C)c2ccc(C)cc21	1%	?	0%	2.6µM*
O=C(NCC1CCCO1)c1ccc(Oc2ccc([N+](=O)[O-])cc2Cl)cc1 (stereo unspecified)	-35%	35%[1.15 µM]	-1%	-3%
CC1Cc2ccccc2N1C(=O)CSc1nnc2n1C(C)(C)Cc1ccccc1-2 (stereo unspecified)	-15%	2.6µM*	2%	?
COn1c(=O)c(-c2cccs2)[n+]([O-])c2ccccc21	-91%	57%	-4%	49%
COc1ccc(O[C@H]2C=C[C@@H](c3ccccc3)O[C@@H]2CO/N=C(\C)CCN2CCc3nc(-c4ccccc4)c(-c4ccccc4)cc3C2)cc1	?	?	3%	10µM*
